Among all 290,000 compounds or so, about 3,000 (1%) were called active. This is one part of a sample in which actives are shown more often than they occur. Cut-off read from the data, not from the text of the source: active = inhibition mostly above about 36% (no sharp cut-off); inactive = mostly below about 34%.

This test can be described thus: inhibition of NOD1-driven NF-kB reporter – cell-based, luminescence, uHTS, primary screen (AID 1578).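 Note: HEK-293T reporter cells stimulated with the NOD1 agonist gamma-tri-DAP.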 The conditions noted are these: NOD1-driven NF-kB luciferase reporter cells, at 4 µM, stronger effect = higher value.
On to `O=c1c2cc(Br)ccc2nc(-c2ccccc2)n1O`, for which the inhibition was 6.1% (inactive).
In the case of `O=c1[nH]cnc2c1sc1nc3c(c(-c4ccc(Cl)cc4)c12)CCC3`, the inhibition was 78.1% (active).
As for `CC(C)c1[nH]c(=O)c(C#N)c2c1COC(C)(C)C2`, the inhibition is -18.6% (inactive).
In the case of `O=C(NCc1cccnc1)/C(=C/c1ccc(-c2cccc(C(F)(F)F)c2)o1)NC(=O)c1ccccc1`, the inhibition was 11.9% (inactive).
Take `CC(C)Nc1nnc(SCC(=O)Nc2ccc(F)cc2)s1`: the inhibition is -8.4% (inactive).
Take `COc1cccc2cc(C(=O)OC3CCN(C)CC3)c(=O)oc12`: the inhibition was -29.1% (inactive).
For the molecule `N#C/C(=C/c1cccc([N+](=O)[O-])c1)c1nnc2n1CCCCC2`, the inhibition is -32.4% (inactive).
`CCOC(=O)CSC1=NN2CCS(=O)(=O)N=C2S1`: the inhibition was -12.9% (inactive).
For the molecule `Cc1onc(-c2c(F)cccc2Cl)c1C(=O)NC1=NCCS1`, the inhibition was -2% (inactive).
As for `COCc1cc(=O)[nH]c(=S)[nH]1`, the inhibition is -3.8% (inactive).
Regarding `C/C(CC(=O)NCc1ccc(Cl)cc1)=N\NC(=O)Cc1ccccc1`, the inhibition is -22.7% (inactive).
Consider `C(=N\Nc1nc2ccccc2[nH]1)/c1c[nH]c2ccccc12`, for which the inhibition is 34.5% (inactive).
For the molecule `COC(=O)c1ccccc1NC(=O)CN1CCN(Cc2ccccc2)CC1`, the inhibition was 1.4% (inactive).
For `CC12C(=O)N(c3ccccn3)C(=O)C1C1C=CC2C1` (stereo not given), the inhibition was 15.9% (inactive).
For the molecule `CC(=O)NC(CC(=O)Oc1ccc(C)cc1Br)c1ccccc1` (stereo not given), the inhibition is -28.4% (inactive).
With `COc1ccc(NC(=S)Nc2ccc(N)c([N+](=O)[O-])c2)cc1`, the inhibition was -69.8% (inactive).
Next, `O=C(NCc1cccnc1)/C(=C\c1ccc(-c2ccc(Br)cc2)o1)S(=O)(=O)c1ccccc1`: 106% (active); `CCOC(=O)c1c(C)[nH]c(C(=O)COC(=O)c2ccccn2)c1C`: 1% (inactive); `CCOC(=O)N1CCN(C(=O)c2ccc3c(c2)sc2nc(-c4ccc(OC)cc4)cn23)CC1`: -15.5% (inactive).
For `COc1ccccc1C(=O)NC(=S)/C=C1/N(C)c2ccccc2C1(C)C`, the inhibition was 90.4% (active).
Consider `CCOC(=O)C1=C(C)N=C2c3ccccc3C(=O)C2C1c1ccc(C)cc1` (stereo not given), for which the inhibition was 44.1% (inactive).
With `COc1cc(SC)ccc1C(=O)Nc1nc(C)cc(C)n1`, the inhibition is -19.1% (inactive).
For the molecule `COc1cc(CN2CCCCCC2)cc(OC)c1OC`, the inhibition was -23% (inactive).
For the molecule `O=c1nc(SCc2ccccc2Cl)nc(-c2ccc(Cl)cc2)[nH]1`, the inhibition is 57.8% (active).
Next, `Cc1cc2c(cc1S(=O)(=O)Nc1cccc(F)c1)n(C)c(=O)c(=O)n2C`: 13.5% (inactive); `O=C(Cc1ccc(F)cc1)NCCc1cnc[nH]1`: -7.3% (inactive); `N#C/C(=C(/O)COC(=O)c1ccccc1O)c1nc2ccccc2s1`: 16.3% (inactive).
On to `O=C(O)CSc1nnc(-c2ccc3c(c2)OCO3)o1`, for which the inhibition is 4.3% (inactive).
On to `COc1ccc(CC(=O)N/N=C\c2cc(Br)c(O)c(Br)c2)cc1`, for which the inhibition is 17% (inactive).
Then `Cc1nc(SCC(N)=O)c(C#N)c(C)c1C`, with 5.5% (inactive).
Take `O=C(Nc1cccc(S(=O)(=O)NC2=NCCC2)c1)C1CCC1`: the inhibition was -32.4% (inactive).
For `O=C(c1cnn(C(=O)c2cccc(S(=O)(=O)N3CCOCC3)c2)c1)c1ccccc1O`, the inhibition is 9.5% (inactive).
Next, `Cc1nn(-c2ccccc2)c(=S)n1-c1ccccc1`: -7% (inactive); `Nc1ccc(Oc2ccc(F)cc2)nc1`: -4.6% (inactive).
On to `O=C(NCc1ccccc1OC(F)(F)F)C1CCC(=O)N(CCc2ccccn2)C1` (stereo not given), for which the inhibition is -25.8% (inactive).
Regarding `CN(C)C=NC(=O)c1cc(C(=O)c2ccc(Cl)cc2Cl)c[nH]1`, the inhibition was 59.7% (active).
In the case of `Oc1cccc2ccc(/C=C/c3cccs3)nc12`, the inhibition was -7.6% (inactive).
Regarding `C=CCOc1ccccc1CNc1cccc(F)c1`, the inhibition was 2.1% (inactive).
Then `COc1ccccc1Oc1nc(-c2ccccc2)cc(C)c1S(C)(=O)=O`, with -16.2% (inactive); and `Clc1ccc(OCc2nn[nH]n2)cc1`, with 4.7% (inactive); and `O=C1CCCN1CCCNC(=S)Nc1ccc(Cl)cc1Cl`, with -41.9% (inactive).
With `COc1cccc(CN(C)C(=O)CNC(=O)c2ccc3c(c2)OCO3)c1OC`, the inhibition was -8.5% (inactive).
As for `C/C(=N\NC(=O)c1nnn(-c2nonc2N)c1CSc1ccccc1)c1cccnc1`, the inhibition was -4.5% (inactive).
For the molecule `CCC(c1nnnn1C(C)C)N1CCN(C2CCCC2)CC1` (stereo not given), the inhibition was -14% (inactive).
Turning to `O=[N+]([O-])c1cc(/C=N/O)ccc1Sc1ccccc1`, the inhibition was 8.1% (inactive).
`COC(=O)c1cccc(N(C(=O)c2cnccn2)C(C(=O)NCc2ccccc2)c2ccco2)c1` (stereo not given): the inhibition was -29.2% (inactive).
For `C=CCN(c1ccccc1C(=O)O)S(=O)(=O)c1ccc(C)cc1`, the inhibition was -26.8% (inactive).
As for `CCOC(=O)CCCCCN1C(=O)c2cccc3cccc(c23)C1=O`, the inhibition was -23.8% (inactive).
As for `COc1cc(/C=N/Nc2snc(SC)c2C#N)ccc1O`, the inhibition was 63.7% (inactive).
For `Cn1c(Cl)cnc1C1CC(=O)c2cc(Cl)ccc2O1` (stereo not given), the inhibition was 76.3% (active).
Then `Cn1cc(C(=O)NS(=O)(=O)Nc2ccc(Br)cn2)c2ccccc21`, with -29% (inactive); and `CCOC(=O)CCNC(=O)N1CCCC(Cc2ccccc2)(C(=O)OCC)C1` (stereo not given), with -26.2% (inactive).
Next, `COCCN(C(=O)CCC(=O)Nc1cc(C)on1)C(C(=O)NC1CCCC1)c1ccccc1C` (stereo not given): -13.7% (inactive).
As for `CC(C)(C)c1ccc(OCc2ccc(C(=O)NN)o2)cc1`, the inhibition was -4.2% (inactive).
With `Cc1ccccc1NC(=O)c1ccc2nccnc2c1`, the inhibition was -15.6% (inactive).
As to `CN(C(=O)COc1ccccc1)c1nnc(C23CC4CC(CC(C4)C2)C3)s1`, the inhibition was 104% (active).
`COc1ccc(C(=O)Nc2ccc3c(c2)C(=O)N(C)C3=O)cc1OC`: the inhibition was -3.5% (inactive).
Next, `CSc1ccccc1NC(=O)c1ccc(CN2CCOCC2)cc1`: -18.3% (inactive); `CN(C1CCCCC1)C(CNS(=O)(=O)c1ccc(Cl)cc1)c1ccccc1` (stereo not given): -15.5% (inactive).
As to `COc1ccc(NS(=O)(=O)c2cc(NC(=O)CC(=O)c3ccc([N+](=O)[O-])cc3)ccc2C)cc1`, the inhibition was 54.7% (active).
As for `CCC(CCC(=O)Nc1nncs1)C(=O)O` (stereo not given), the inhibition is 0.6% (inactive).
For `COc1ccc(-c2oc(NC(=O)CCl)c(C#N)c2-c2ccc(OC)cc2)cc1`, the inhibition is 71.1% (active).
In the case of `CCOC(=O)c1c(N)sc(C(=O)Nc2ccccc2)c1C`, the inhibition was -18.7% (inactive).
As to `Cc1cccc(NS(=O)(=O)c2cc(NC(=O)CC(=O)c3ccc([N+](=O)[O-])cc3)ccc2C)c1`, the inhibition is 41.5% (inactive).
`CCS(=O)CCSc1nc2ccccc2s1` (stereo not given): the inhibition is -10.5% (inactive).
With `CCOC(=O)Cc1ccc(NC(=O)c2ccc([N+](=O)[O-])cc2)cc1`, the inhibition is -35.6% (inactive).
In the case of `Cc1cc(C(=O)CSc2nnc(-c3ccccc3F)o2)c(C)n1Cc1cccs1`, the inhibition was 58.1% (active).
Turning to `O=C(CCN1CCN(Cc2ccccc2)CC1)NNC(=O)Cc1ccc(Cl)c(Cl)c1`, the inhibition was -1.2% (inactive).
Consider `Cn1c(CNC(=O)c2ccc(F)cc2)cc2ccccc21`, for which the inhibition was -17.9% (inactive).
Consider `CNc1ccccc1C(C)(C)c1cc(-c2cccc(Br)c2)no1`, for which the inhibition is 18.9% (inactive).
As to `COc1ccc(/C=C/C(=O)Nc2ccc3nc4n(c(=O)c3c2)CCCC4)cc1OC`, the inhibition is -31.1% (inactive).
Turning to `CCS(=O)(=O)CCSc1nc2ccccc2s1`, the inhibition was -2.7% (inactive).
Then `Cc1ccc(-c2cc(NC(=O)CCl)n(-c3ccccc3)n2)cc1`, with 16% (inactive); and `CCNC(=O)Nc1cc2nc(C)n(Cc3ccc(Br)cc3)c2nc1C`, with 24.1% (inactive); and `CCOC(=O)c1c(-c2ccccc2)csc1N1C(=O)Nc2ccccc2N1O`, with -27.8% (inactive).
For the molecule `CN(C)CCCn1c(N)c(C#N)c2nc(C#N)c(C#N)nc21`, the inhibition is 76.3% (active).
`COc1cc(/C=N/NC(=O)c2ccc(CSc3nc4ccccc4[nH]3)cc2)ccc1O`: the inhibition is -22.3% (inactive).
Take `COc1ccc2c(C)cc(SCC(=O)Nc3cccnc3Cl)nc2c1`: the inhibition was -12.9% (inactive).
`COc1ccc(CNC(=O)c2csc(Cc3ccc(Cl)cc3)n2)cc1`: the inhibition was 25.6% (inactive).
On to `Fc1ccc(/C=N/NC(=S)Nc2ccc(Cl)cc2Cl)cc1`, for which the inhibition is 8.9% (inactive).
Turning to `CCN(CC)S(=O)(=O)c1cc(C(=O)OCC(=O)c2ccc3c(c2)NC(=O)CO3)ccc1F`, the inhibition was -21.3% (inactive).
As for `CC(C)N(C)Cc1nnnn1CC(=O)N(C)Cc1cccc(Cl)c1`, the inhibition is -14.1% (inactive).
Then `Clc1ccc(C2Nc3ccccc3-n3cccc32)cc1` (stereo not given), with -20.2% (inactive); and `COc1ccc(C(=O)N/N=C/c2ccc(OC)c(COc3ccc(F)cc3)c2)cc1`, with 56.6% (active).
`Cc1ccc(/C(O)=C2\C(=O)C(=O)N(C)C2c2ccc(Br)cc2)cc1` (stereo not given): the inhibition was -22% (inactive).
Then `CCOC(=O)c1c(C)oc2c1c(C=NCCO)c(O)c1ccccc12`, with -37.2% (inactive).
Take `CCCCC[n+]1cccc2c3ccccc3ccc21`: the inhibition is 33.7% (inactive).
`NC(=O)c1ccc(C(=O)N/N=C/c2cccc(Oc3ccccc3)c2)cc1`: the inhibition was -28.7% (inactive).
Next, `O=c1c2c(nc3cc(-c4ccccc4)[nH]n13)CCC2`: -31.8% (inactive); `Cc1ccc(C(=O)NC(=S)/C=C2\N(C)c3ccccc3C2(C)C)cc1`: 15.2% (inactive).
For `O=C(Nc1nc2ccccc2[nH]1)c1cc2ccccc2o1`, the inhibition was 73.5% (active).
Regarding `COc1ccc(S(=O)(=O)NCc2ccccc2)cc1`, the inhibition was 9.2% (inactive).
Next, `O=C(CC1NCCNC1=O)Nc1ccccc1` (stereo not given): -14.1% (inactive).
On to `O=C(CCl)Nc1cccc(S(=O)(=O)NC2=NCCC2)c1`, for which the inhibition was 64.9% (active).
Next, `CCCCc1oc2ccccc2c1C(=O)c1cc(I)c(OCCN(CC)CC)c(I)c1`: -7.6% (inactive).

What is called inhibition is the drop in the measured response relative to a control, in per cent.

Source of the values: PubChem BioAssay AID1578 (Sanford-Burnham Center for Chemical Genomics, 2009).
